The values below come from PubChem BioAssay (NCATS).

Results filed as inconclusive are left out. Where a call stands in place of a potency, no number is given. The source made the active and inactive calls. Calls come from the whole dose curve; as a rule, active = well fitted inhibition curve with a large enough effect; inconclusive = small, poorly fitted or top-dose-only effect; inactive = flat fitted curve, though single readings scatter.

Sequence of Calcium and integrin-binding protein 1 (Homo sapiens) (Q99828 whole entry, looked up): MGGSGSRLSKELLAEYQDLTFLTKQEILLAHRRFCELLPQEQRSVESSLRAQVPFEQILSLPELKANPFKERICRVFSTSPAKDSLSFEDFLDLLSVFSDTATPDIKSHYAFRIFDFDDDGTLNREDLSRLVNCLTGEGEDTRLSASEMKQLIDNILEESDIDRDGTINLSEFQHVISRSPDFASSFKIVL

This assay deals with Calcium and integrin-binding protein 1 (Homo sapiens) (UniProt Q99828). The assay is described as follows: Primary qHTS for Identification of Calcium Integrin Binding Protein 1 (CIB1) Competitor (AID 1508620).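 Note: GST tagged CIB1 binding a fluorescein labelled alphaIIb integrin peptide tracer; top concentration of the series differs between compounds.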 Particulars: CIB1-GST / FITC-alphaIIb peptide fluorescence polarization; series mostly up to 114 µM. The method in brief:
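Fluorescence polarization competition: CIB1-GST (1 uM final) preincubated with compound 15 min at room temperature, then FITC-labeled alphaIIb peptide (100 nM final) added for another 15 min. Polarization read at Ex 480/Em 540.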
Take `COc1ccc(C2Nc3ccccc3C(=O)N2Cc2ccccn2)cc1COc1ccc(NC(C)=O)cc1` (stereo not given): the Potency result is “inactive”.

With `CC(=O)Nc1sc2c(c1-c1cccc(F)c1)CCNC2`, the Potency result was “inactive”.

For the molecule `O=C(Nc1ncc([S+](=O)([O-])N2CCOCC2)s1)c1cccc(Br)c1`, the Potency result was “inactive”.

As for `CC1=C(C(=O)Nc2ccccc2C)C(c2ccccc2Br)N=C(Nc2nc3ccccc3o2)N1` (stereo not given), the Potency result was “inactive”.

`O=S(=O)(c1ccc2c(c1)OCCO2)N1CCN(S(=O)(=O)c2ccccc2OC(F)(F)F)CC1`: the Potency entry was “inactive”.

On to `Cc1cc(C)nc(NC(=S)N2CCN(c3nccs3)CC2)c1`, for which the Potency result is “inactive”.

As for `O=C(O)c1ccc(S(=O)(=O)N[C@H](Cc2ccc(C(F)(F)F)cc2)C(=O)O)cc1`, the Potency result was “inactive”.

With `O=C1Nc2ccccc2C12CC2c1cc(Cl)c(O)c(Cl)c1` (stereo not given), the Potency result is “inactive”.

For the molecule `Cc1ccnc(NC(=S)NCCN(C)c2cccc(C(F)(F)F)c2)c1`, the Potency result was “inactive”.

Regarding `Cn1ccc2cc(-c3ccc4ncnc(NCc5cccc(F)c5)c4c3)ccc21`, the Potency result is “inactive”.

On to `COc1cc(O)c(C(CC(=O)N2CCC(c3ccccc3)CC2)c2ccc3c(c2)OCO3)c(OC)c1` (stereo not given), for which the Potency result is “inactive”.

Consider `NC(=O)C1CCN(c2nc(-c3ccc(C(F)(F)F)cc3)cs2)CC1`, for which the Potency result is “inactive”.

As for `O=C1CCCC2=C1C(c1cccnc1)N=C(Nc1nc3ccccc3o1)N2` (stereo not given), the Potency entry was “inactive”.

As for `O=c1c2ccccc2nc2sc(Nc3ccc(F)cc3)nn12`, the Potency result is “inactive”.

Take `CC(=O)N1CCN(S(=O)(=O)c2ccc3c(c2)CC(=O)N3)CC1`: the Potency entry was “inactive”.

`O=C(Nc1nnc(COc2ccc(Cl)cc2)s1)c1cccs1`: the Potency entry is “inactive”.

For `O=C(Nc1ccc(Cl)nc1)Nc1nnc(-c2ccncc2)s1`, the Potency entry was “inactive”.

For `COc1ccc(C2=Nn3c(nnc3-c3ccccc3C)SC2)cc1OC`, the Potency entry was “inactive”.

As to `Cc1ccc(-c2ccc(CNc3nc(-c4ccccc4C(C)C)nc4ccsc34)cc2)cn1`, the Potency entry was “inactive”.

Turning to `CC(C)c1ccccc1-c1nccc(NCc2ccc(-c3cccnc3)cc2)n1`, the Potency entry is “inactive”.

In the case of `Cc1cccc(C(=O)NC2CCN(C#N)CC2)c1`, the Potency entry is “inactive”.

As to `Cc1ccc(OCCn2c(CCNC(=O)OC(C)(C)C)nc3ccccc32)cc1`, the Potency result was “inactive”.

For the molecule `COc1ccc(C2C3=C(N=CN(CCN4CCOCC4)C3N)Oc3ccccc32)cc1OC` (stereo not given), the Potency result was “inactive”.

On to `COc1ccc(C2Nc3ccccc3C(=O)N2Cc2ccc(C(C)(C)C)cc2)cc1COc1ccc(NC(C)=O)cc1` (stereo not given), for which the Potency entry was “inactive”.

In the case of `O=C(O)c1ccc(S(=O)(=O)N[C@H](Cc2ccc(O)cc2)C(=O)O)cc1`, the Potency result is “inactive”.

Consider `CC(C)(C)OC(=O)N1CCN(c2ccc(NCc3ccc(-c4ccc(C#N)cc4)s3)cc2)CC1`, for which the Potency result is “inactive”.

As for `COc1ccc([C@H]2[C@H](c3ccccc3)C(=O)N2Cc2ccccc2)cc1COc1ccc(NC(C)=O)cc1`, the Potency result is “inactive”.

For the molecule `CNc1nnc(-c2cccc3ccccc23)s1`, the Potency entry was “inactive”.

`Fc1cc(Nc2nc(-c3ccncc3)nc3ccccc23)ccc1OCC(F)(F)F`: the Potency result is “inactive”.

Consider `Cc1ccc(OCCn2c(CCNC(=O)C3CCNCC3)nc3ccccc32)cc1`, for which the Potency entry was “inactive”.

On to `CC(=O)Nc1sc2c(c1-c1ccc3[nH]ccc3c1)CCNC2`, for which the Potency result was “inactive”.

On to `Cc1nnc(-c2cnn(C)c2N)n1CCCc1ccncc1`, for which the Potency entry is “inactive”.

For `COc1ccc(CC(=O)Nc2nc(-c3ccc4c(c3)CCN4C(=O)c3ccccc3C)c(C)s2)cc1`, the Potency result is “inactive”.

Take `N#Cc1ccccc1CCc1nc2ncc(Br)cc2[nH]1`: the Potency result is “inactive”.

`CN(CCc1cnc[nH]1)c1ncnc2ccc(-c3ccc4c(c3)OCO4)cc12`: the Potency entry is “inactive”.

Regarding `O=C(Nc1ncc(Cc2ccc(C(F)(F)F)cc2)s1)c1cnc(-c2ccccc2)s1`, the Potency result is “inactive”.

On to `CCN(CC)c1cc2c(cc1S(=O)(=O)Nc1ccc(C)c(C)c1)CCC(=O)N2`, for which the Potency entry is “inactive”.

For `Oc1ccc(CNc2nccc3ccccc23)c2cccnc12`, the Potency result was “inactive”.

For `O=[S+]([O-])(Nc1ccc(-c2ccccc2)cc1)c1ccc(NCc2ccc(Cl)cc2O)cc1`, the Potency entry is “inactive”.

Regarding `CC(=O)c1c(C)[nH]c(C(=O)Nc2ccc(OCCCN(C)C)c(S(=O)(=O)Nc3ccc(Br)cc3)c2)c1C`, the Potency entry is “inactive”.
